In the emibetuzumab library of Makowski et al. (2022):
The list shows a part of the results. The hit rate among all sequences tested is not known here.

B1: VH:VL chains; a variant is named by its letters at X, in order (parent)
chain 1: QVQLVQSGAEVKKPGASVKVSCKASGYTFTDYXMHWVRQAPGQGLEWMGXVNPNXXXTTYNQKFEGRVTMTTDTSTSTAYMELRSLRSDDTAVYYCARXNXLDXWGQGTTVTVSS
chain 2: DIQMTQSPSSLSASVGDRVTITCSVSSSVSSIYLHWYQQKPGKAPKLLIYSTSNLASGVPSRFSGSGSGTDFTLTISSLQPEDFATYYCQVYSGYPLTFGGGTKVEIK

Variants of: B1
Experiment: yeast display scFab, FACS + sequencing
Conditions: with MET
Method in brief: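 A yeast surface library of scFab variants carrying heavy-chain CDR mutations went through two magnetic enrichment rounds on Protein A beads coated with HGFR-Fc, then FACS. For sorting, cells were labelled for 3 h at room temperature with 1 nM HGFR-Fc and anti-Myc in PBSB containing 1% milk, and the top 50% of antigen-positive cells were gated. Input and round-3 sorted populations were deep sequenced in two replicates. A sequence was called an antigen binder if it appeared in both antigen-positive samples and a non-binder if it appeared only in the input.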

Row | Variant | antigen binding call
1 | DEETNSGA | no binding
2 | AREGDDVA | no binding
3 | YRGRAAVS | binds
4 | YARRAAVS | no binding
5 | YTGTSAVS | no binding
6 | YRGGGSGS | binds
7 | YAAGGFAY | no binding
8 | YRGGGFAD | binds
9 | YRGRGYAY | binds
10 | YRGRGFAY | binds
11 | YKGAAFAD | no binding
12 | YRGRGFAD | binds
13 | VATGDDVA | no binding
14 | SATKTVVV | no binding
15 | VTGEDSGV | no binding
16 | SKGASFAY | no binding
17 | YKGRGFAY | binds
18 | DTGTGDSA | no binding
19 | DAGGGDVV | no binding
20 | VEGGNDGA | no binding
21 | YAGGGDWA | no binding
22 | YRKRGSVV | binds

Row | Variant | antigen binding call
23 | YRKRGDVV | binds
24 | DREEGDVV | no binding
25 | YRKRGSLV | binds
26 | YRKGSSGV | binds
27 | DAGGDDGA | no binding
28 | AARADAVY | no binding
29 | DARETFLD | no binding
30 | SGREGDWD | no binding
31 | YRKRGVGV | no binding
32 | VEKGGSGV | no binding
33 | VRKGGSGV | binds
34 | YRKRGSGV | binds
35 | YRKRGSLY | binds
36 | YRKGGSGV | binds
37 | DGGGASSA | no binding
38 | YTAGSDGA | no binding
39 | SEARSDAD | no binding
40 | VEGGGDVY | no binding
41 | VAEKGDGV | no binding
42 | VTAGDDGV | no binding
43 | VGGGAAGF | no binding
44 | YKRGDAVF | binds

Row | Variant | antigen binding call
45 | YKRGSSGF | binds
46 | YKRGSAGF | binds
47 | YKKGAAGF | binds
48 | YGTAAFGF | no binding
49 | YARADDVF | no binding
50 | VKRGDDVV | no binding
51 | FGKGGFGY | no binding
52 | YATEDSGF | binds
53 | YKRGDSGF | binds
54 | YAARASGF | no binding
55 | YARADSGD | no binding
56 | AGTKADVV chain 1 G108S | no binding
57 | YKGKGSSY | binds
58 | VKGKGDVY | no binding
59 | VGTKGSSA | no binding
60 | YKGKGSLY | binds
61 | YKTKGSSY | binds
62 | DATGGSSY | no binding
63 | YRGKSSAD | binds
64 | FRAKGSAD | binds
65 | FKGKGSAD | binds
66 | FRGKGSAD | binds

Row | Variant | antigen binding call
67 | FKGRGSAA | binds
68 | YAGKTSAD | no binding
69 | DAAGASVD | no binding
70 | YTKGTSVA chain 1 E65K | no binding
71 | DKEGGFGV | no binding
72 | DEGGTDGS | no binding
73 | SRATAYSD | no binding
74 | YRGKGSAD | binds
75 | VEGAADVD | no binding
76 | VTGGGASF | no binding
77 | YRKGSSVS | binds
78 | YRKGGSVS | binds
79 | YRKRGSVF | binds
80 | DTKGDSVS | no binding
81 | YRTRSSVS | binds
82 | VEGTSSLD | no binding
83 | YRGEGAVS | binds
84 | FKGEGFGS | no binding
85 | FRGEGAVS | binds
86 | FRGEGSVS | binds
87 | FAATDSVS | no binding
88 | VRRRGALD | binds

Row | Variant | antigen binding call
89 | VRKRGALD | binds
90 | VRRGGALD | binds
91 | VEEEGALD | no binding
92 | VGGTSALD | no binding
93 | VTERSALD | no binding
94 | VKEKGALD | no binding
95 | ATGEADAS | no binding
96 | DAEATSWV | no binding
97 | DTGTGAGD | no binding
98 | AEEKGSGD | no binding
99 | VRTEDDVA | no binding
100 | VRGKGASA | binds
101 | VRTEDSWA | no binding
102 | VRTEDAWA | binds
103 | YRGKGAWA | binds
104 | VKGKGASA | no binding
105 | YKGKGAWA | binds
106 | YATKGAWA | no binding
